# PubChem BioAssay (NCATS)
# Records with an inconclusive call do not appear. Activity calls are given as the source filed them. Calls come from the whole dose curve; as a rule, active = well fitted curve in the direction sought with a large enough effect; inconclusive = small, poorly fitted or top-dose-only effect, or another doubt; inactive = no such curve, though single readings can be large; an effect the other way counts as inactive or inconclusive.
# Key:
# [1] = biological target: Aldehyde dehydrogenase, mitochondrial (Homo sapiens) (UniProt P05091); assay: qHTS for Inhibitors of the Aldehyde Dehydrogenase Family (ALDH2) Primary screen (AID 2061308); note: nearly all actives have a fitted effect of over 55% in size
# [2] = biological target: Retinaldehyde dehydrogenase 3 (Homo sapiens) (UniProt P47895); assay: qHTS for Inhibitors of the Aldehyde Dehydrogenase Family (ALDH1A3) Confirmatory screens (AID 2061311); note: potency is the fitted concentration of half-maximal effect; nearly all actives have a fitted effect of over 60% in size
# [3] = biological target: Retinal dehydrogenase 2 (Homo sapiens) (UniProt O94788); assay: qHTS for Inhibitors of the Aldehyde Dehydrogenase Family (ALDH1A2) Confirmation screens (AID 2061314); note: potency is the fitted concentration of half-maximal effect; nearly all actives have a fitted effect of over 65% in size
# [4] = biological target: Retinaldehyde dehydrogenase 3 (Homo sapiens) (UniProt P47895); assay: qHTS for Inhibitors of the Aldehyde Dehydrogenase Family (ALDH1A3) Primary screen (AID 2061315)
# [5] = biological target: Aldehyde dehydrogenase 1A1 (Homo sapiens) (UniProt P00352); assay: qHTS for Inhibitors of the Aldehyde Dehydrogenase Family (ALDH1A1) Confirmatory screens (AID 2061316); note: nearly all actives have a fitted effect of over 65% in size; note: potency is the fitted concentration of half-maximal effect
Structure (SMILES),Potency [1],Potency [2],Potency [3],Potency [4],Potency [5]
Cc1ccc(S(=O)(=O)Nc2cccc3ccc[n+](C)c23)cc1,inactive,10.1 µM (active),25.2 µM (active),inactive,–
Cc1ccc(NC(=O)CN2C(=O)N/C(=C\c3ccco3)C2=O)cc1,inactive,4.49 µM (active),–,inactive,–
CC(=O)N1CCN(c2ccc(NCc3ccccc3)cc2)CC1,inactive,12.7 µM (active),11.3 µM (active),–,10.1 µM (active)
Oc1ccc(CNc2cc(Cl)ccn2)c2cccnc12,inactive,3.57 µM (active),12.7 µM (active),–,8.96 µM (active)
COc1ccc(-c2ccc(=O)n(CC(=O)NCCc3ccccc3)n2)cc1,inactive,1.58 µM (active),15.8 µM (active),inactive,inactive
Cc1ccc(CNc2ccc(N3CCNCC3)cc2)cc1,inactive,14.2 µM (active),10.1 µM (active),–,11.3 µM (active)
N[C@@H]1CCN(c2cnc3c(O)ccc(C(=O)O)c3c2)C1,inactive,12.7 µM (active),25.2 µM (active),inactive,inactive
Cc1ccc(-c2ccc(=O)n(CC(=O)NCCc3ccccc3)n2)cc1,inactive,0.447 µM (active),11.2 µM (active),inactive,–
O=C1Nc2ccc(C(=O)c3ccco3)cc2/C1=C/c1cc(Cl)c(O)c(Cl)c1,inactive,14.1 µM (active),12.6 µM (active),inactive,–
O=C1CCCC2=C1C1(CCC1)N=C(Nc1nc3ccccc3o1)N2,inactive,12.7 µM (active),7.98 µM (active),inactive,inactive
